Results reported in PubChem BioAssay (NCATS).
Records with an inconclusive call do not appear. A number with no mark means an inactive call. The call rests on the fitted dose curve; in most records, active means well fitted inhibition curve with a large enough effect; inconclusive means small, poorly fitted or top-dose-only effect; inactive means flat fitted curve, though single readings scatter.

Assay: Drug repurposing screens with cells derived from glioblastoma tumor samples (AID 1345199); further: nearly all actives have a fitted effect of over 40% in size
Settings: GBM patient neurospheres viability, ATP luminescence, 48 h; at 45.9 µM (top of the series); tumour line D
In short: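 Primary testing used CD133+ neurospheres from four GBM patients, seven concentrations, 48 h exposure and ATP-based viability; confirmation added three slower-growing patient lines.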
On the % scale 0 is the no-effect control and ±100 the full control effect.

Row | Compound | activity, negative = cell killing
1 | c1ccc2c(c1)OCC(CN1CCCCC1)O2 (configuration not stated) | -10.7%
2 | COc1cc(S(C)=O)ccc1-c1nc2ncccc2[nH]1 (configuration not stated) | -12%
3 | O=C1CC[C@@H](C(=O)N[C@H]2C[C@@H]2c2ccccc2)N1 | -2.23%
4 | CO/N=C(\C(=O)N[C@@H]1C(=O)N2C(C(=O)[O-])=C(C[n+]3cccc4c3CCC4)CS[C@H]12)c1csc(N)n1 | -9.09%
5 | CCCCC | -7.88%
6 | CCc1ncnc2cc(OC)c(OC)cc12 | -1.42%
7 | CN(Cc1ccccc1)Cc1ccccc1 | 6.3%
8 | O=[N+]([O-])O[C@@H]1CO[C@H]2[C@@H]1OC[C@@H]2O | -5.25%
9 | CO/N=C(\C(=O)N[C@@H]1C(=O)N2C(C(=O)O)=C(CSC(=O)c3ccco3)CS[C@H]12)c1csc(N)n1 | -3.95%
10 | CC/C=C\C/C=C\C/C=C\C/C=C\C/C=C\CCCC(=O)O | -0.692%
11 | CC/C=C\C/C=C\C/C=C\C/C=C\C/C=C\C/C=C\CCC(=O)O | -12.5%
12 | CO | -4.99%
13 | CC[C@H]1OC(=O)[C@H](C)[C@@H](O[C@H]2C[C@@](C)(OC)[C@@H](O)[C@H](C)O2)[C@H](C)[C@@H](O[C@@H]2O[C@H](C)C[C@H](N(C)C)[C@H]2O)[C@](C)(O)C[C@@H](C)CN(C)[C@H](C)[C@@H](O)[C@]1(C)O | -25.4%
14 | NC(Cc1ccccc1)C(=O)O (configuration not stated) | 10.2%
15 | Nc1nccs1 | -10.5%
16 | NCCN | -17.5%
17 | NC(N)=NCC1COc2ccccc2O1 (configuration not stated) | -28.1%
18 | CNCC(=O)N[C@@H](CCCN=C(N)N)C(=O)N[C@H](C(=O)N[C@@H](Cc1ccc(O)cc1)C(=O)N[C@H](C(=O)N[C@@H](Cc1cnc[nH]1)C(=O)N1CCC[C@H]1C(=O)N[C@@H](C)C(=O)O)C(C)C)C(C)C | -7.19%
19 | Nc1ncnc2c1ncn2CCOCP(=O)(O)O | -1.17%
20 | CCC(Cc1c(I)cc(I)c(O)c1I)C(=O)O (configuration not stated) | -2.81%
21 | OB(O)O | -13.8%
22 | CC(C)(COP(=O)(O)OP(=O)(O)OC[C@H]1O[C@@H](n2cnc3c(N)ncnc32)[C@H](O)[C@@H]1OP(=O)(O)O)C(O)C(=O)NCCC(=O)NCCS (some centres not stated) | -6.02%

Same assay, conditions: GBM patient neurospheres viability, ATP luminescence, 48 h; at 46 µM (top of the series); tumour line A

Row | Compound | activity, negative = cell killing
23 | Cc1nc(NS(=O)(=O)c2ccc(N)cc2)nc(C)c1Br | -28.7%
24 | Cc1ccc(S(=O)(=O)O)cc1C | -2.37%
25 | Cc1ccc(S(=O)(=O)NCl)cc1 | -22.9%
26 | CC/C=C\C/C=C\C/C=C\CCCCCCCC(=O)O | -13.9%
27 | CCCCC(CC)COS(=O)(=O)O (configuration not stated) | -18.8%
28 | CN(CCO)CC(O)Cn1cnc2c1c(=O)n(C)c(=O)n2C (configuration not stated) (tested in a mixture with another compound) | -23.5%
29 | CCCCC | -21.1%
30 | O=[N+]([O-])O[C@@H]1CO[C@H]2[C@@H]1OC[C@@H]2O | -36.5%
31 | CO | -10.2%
32 | Nc1nccs1 | -20.4%
33 | NCCN | -28.2%
34 | CCC(Cc1c(I)cc(I)c(O)c1I)C(=O)O (configuration not stated) | -17.6%
35 | OB(O)O | -26.5%
36 | CC(C)(COP(=O)(O)OP(=O)(O)OC[C@H]1O[C@@H](n2cnc3c(N)ncnc32)[C@H](O)[C@@H]1OP(=O)(O)O)C(O)C(=O)NCCC(=O)NCCS (some centres not stated) | -28.8%

Same assay, conditions: GBM patient neurospheres viability, ATP luminescence, 48 h; at 46.1 µM (top of the series); tumour line C

Row | Compound | activity, negative = cell killing
37 | Cc1ccc(S(=O)(=O)O)cc1C | -2.17%
38 | CCc1ccc(S(=O)(=O)O)cc1 | -22.1%
39 | C=CC[N+]1([C@H]2C[C@H]3[C@@H]4CC[C@H]5C[C@H](O)[C@@H](N6CCOCC6)C[C@]5(C)[C@H]4CC[C@]3(C)[C@H]2OC(C)=O)CCCC1 | -21.7%
40 | O=P(O)(O)OP(=O)(O)OP(=O)(O)O | -5.26%
41 | CN1C(C(=O)Nc2ccccn2)C(=O)c2sc(Cl)cc2S1(=O)=O (configuration not stated) | -4.03%
42 | Cc1ccc(S(=O)(=O)NCl)cc1 | -11.3%
43 | CC/C=C\C/C=C\C/C=C\CCCCCCCC(=O)O | 5.73%
44 | CC(=O)N[C@@H]([C@@H](O)[C@H](O)[C@H](O)CO)[C@@H](O)CC(=O)C(=O)O | -14.1%
45 | CNC(=O)[C@H](Cc1c[nH]c2ccccc12)NC(=O)[C@@H](CC(=O)NO)CC(C)C | -23.8%
46 | CC(C)=CCC/C(C)=C/C=C/C(C)=C/C=C/C(C)=C/C=C/C=C(C)/C=C/C=C(C)/C=C/C=C(\C)CCC=C(C)C | 14.8%
47 | FC(F)(F)C(F)(F)C(F)(F)C(F)(F)C(F)(F)C(F)(F)F | -26.4%
48 | CCCCC(CC)COS(=O)(=O)O (configuration not stated) | -4.44%
49 | CN(CCO)CC(O)Cn1cnc2c1c(=O)n(C)c(=O)n2C (configuration not stated) (tested in a mixture with another compound) | -30%
50 | O=C1N=C2SCCN2C(=O)C1Cc1ccc(Cl)cc1 (configuration not stated) | -2.54%
51 | c1ccc2c(c1)OCC(CN1CCCCC1)O2 (configuration not stated) | -13%
52 | COc1cc(S(C)=O)ccc1-c1nc2ncccc2[nH]1 (configuration not stated) | -12.6%

Row | Compound | activity, negative = cell killing
53 | O=C1CC[C@@H](C(=O)N[C@H]2C[C@@H]2c2ccccc2)N1 | 4.74%
54 | CCCCC | 22.7%
55 | CCc1ncnc2cc(OC)c(OC)cc12 | -14.3%
56 | CN(Cc1ccccc1)Cc1ccccc1 | -21.1%
57 | CO/N=C(\C(=O)N[C@@H]1C(=O)N2C(C(=O)O)=C(CSC(=O)c3ccco3)CS[C@H]12)c1csc(N)n1 | -21.7%
58 | CC/C=C\C/C=C\C/C=C\C/C=C\C/C=C\CCCC(=O)O | -8.93%
59 | CC/C=C\C/C=C\C/C=C\C/C=C\C/C=C\C/C=C\CCC(=O)O | -20.7%
60 | CO | -11.6%
61 | CC[C@H]1OC(=O)[C@H](C)[C@@H](O[C@H]2C[C@@](C)(OC)[C@@H](O)[C@H](C)O2)[C@H](C)[C@@H](O[C@@H]2O[C@H](C)C[C@H](N(C)C)[C@H]2O)[C@](C)(O)C[C@@H](C)CN(C)[C@H](C)[C@@H](O)[C@]1(C)O | -5.95%
62 | NC(Cc1ccccc1)C(=O)O (configuration not stated) | -12.6%
63 | Nc1nccs1 | -24.6%
64 | NCCN | 1.75%
65 | CNCC(=O)N[C@@H](CCCN=C(N)N)C(=O)N[C@H](C(=O)N[C@@H](Cc1ccc(O)cc1)C(=O)N[C@H](C(=O)N[C@@H](Cc1cnc[nH]1)C(=O)N1CCC[C@H]1C(=O)N[C@@H](C)C(=O)O)C(C)C)C(C)C | -6.49%
66 | Nc1ncnc2c1ncn2CCOCP(=O)(O)O | -21.5%
67 | OB(O)O | 5.29%
